SMARCA2 act: SMARCA2 (BRM) function activators, primary screen, cell-based, luminescence, high throughput | MG213 cells, MMTV-luciferase reporter, dexamethasone, overnight | activation, % at 9.1 µM | 370,000 tested, 1% active | AID 652017, 2013; in the data active = activation above about 7.8%;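 also: 0% = vehicle wells and 100% = reference activator wells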
ssDAF-12 act: S. stercoralis DAF-12 nuclear receptor activators, primary screen, cell-based, luminescence, HEK293, GRIP1 co-expression, lit1-tk-luc. Nuclear hormone receptor DAF-12 (Strongyloides stercoralis). HEK293 ssDAF-12/GRIP1 lit1-tk-luc reporter; % of 3 µM dafachronic acid response. activation, % at 6.8 µM. 370,000 tested, 1% active. AID 652126, 2013;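 active = activation above the mean over all tested compounds plus 3 SD, cut at about 0.9% in these data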;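 also: 0% = DMSO-only wells and 100% = 3 µM delta7-dafachronic acid wells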
hgDAF-12 ag: H. glycines DAF-12 receptor agonists, primary screen, cell-based, luminescence, HEK293, GAL4 fusion, UAS-luciferase; Nuclear hormone receptor DAF-12 (Heterodera glycines), GAL4 fusion; HEK293 GAL4-hgDAF12 UAS-luciferase reporter, agonist luminescence; normalized to butyrate control; activation, % at 6.8 µM; 370,000 tested, 1.8% active; AID 687014, 2013;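 active = activation above a cutoff set at the mean of all screened compounds plus 3 SD, cut at about 10% in these data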;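 also: 0% = DMSO wells and 100% = sodium butyrate wells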
DAX1 inh-1: DAX1 (NR0B1) inhibitors on StAR promoter, primary screen, cell-based, luminescence, SF-1 (NR5A1), full-length DAX-1; HEK293T StAR-luciferase reporter, SF-1/DAX-1 repression relief; inhibition, % at 6.8 µM; 370,000 tested, 1.1% active; AID 652010, 2013;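 active = inhibition above the mean over all tested compounds plus 3 SD, cut at about 3.6% in these data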;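 also: 0% = DAX-1 cells with DMSO and 100% = cells lacking DAX-1 with DMSO; higher inhibition means more luminescence from relief of DAX-1 repression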
DAX1 inh-2: DAX1 (NR0B1) inhibitors, primary screen, cell-based, HEK293, Gal4-DAX1, luciferase luminescence; inhibition, % at 6.75 µM; HEK293 Gal4-DAX1 luciferase reporter; Nuclear receptor subfamily 0 group B member 1 (Homo sapiens), P51843; 340,000 tested, 0.99% active;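 active = inhibition above the mean over all tested compounds plus 3 SD, cut at about 4.2% in these data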;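 also: 0% = DAX1-transfected cells with DMSO and 100% = empty-vector control cells with DMSO; inhibition shows as a rise in luminescence from relieved DAX1 repression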
hcDAF-12 act: H. contortus DAF-12 nuclear receptor activators, primary screen, cell-based, luminescence, HEK293, lit1-tk-luc reporter; HEK293 hcDAF-12 lit1-tk-luc reporter; 0% DMSO, 100% Δ7-dafachronic acid; activation, % at 6.8 µM; 370,000 tested, 1.4% active;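 active = activation above the mean of all tested compounds plus 3 SD, cut at about 5.5% in these data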;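 also: 100% = response to 3 µM Δ7-dafachronic acid high control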
hgDAF12 conf: H. glycines DAF-12 receptor agonists, confirmation, cell-based, luminescence, HEK293, GAL4-LBD fusion. shares compounds with hgDAF-12 ag. HEK293 GAL4-hgDAF12 luciferase reporter, agonist mode; percent of butyrate response. activation, % at 6.8 µM. 3,300 tested, 80% active. AID 743050, 2013;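 active = mean activation over triplicate wells above the hit cutoff derived from the earlier primary screen, cut at about 11% in these data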;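 also: 0% = DMSO low control and 100% = 2 mM sodium butyrate high control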
LXRb DAF12 ctr: LXR agonists, Gal4 luciferase reporter, confirmation, counter-screen for hgDAF-12 agonist project, cell-based, luminescence, HEK293, H. glycines campaign | activation, % at 6.8 µM | shares compounds with hgDAF-12 ag | AID 743051, 2013 | 24 h | 3,300 tested, under 10 active;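 active = mean activation of the triplicate above a set limit carried over from the primary screen, none filed active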
Target sequence (P55055 whole entry, looked up, the tested form may be a part): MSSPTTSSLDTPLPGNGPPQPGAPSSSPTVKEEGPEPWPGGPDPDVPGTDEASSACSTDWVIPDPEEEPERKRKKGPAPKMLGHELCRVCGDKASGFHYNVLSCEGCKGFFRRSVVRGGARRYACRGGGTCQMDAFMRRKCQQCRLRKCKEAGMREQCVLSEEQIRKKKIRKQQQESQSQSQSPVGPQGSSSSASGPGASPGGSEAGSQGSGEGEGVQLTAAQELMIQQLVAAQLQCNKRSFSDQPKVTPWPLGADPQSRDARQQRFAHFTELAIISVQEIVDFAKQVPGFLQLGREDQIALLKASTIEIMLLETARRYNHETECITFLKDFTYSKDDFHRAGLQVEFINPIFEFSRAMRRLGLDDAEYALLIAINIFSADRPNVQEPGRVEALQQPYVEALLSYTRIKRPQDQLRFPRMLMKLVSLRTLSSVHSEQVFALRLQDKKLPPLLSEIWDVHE
* marks the source's active call; other numbers are inactive results. This is a sample that favours compounds with a hit; in the whole collection about 4.8% have one here.

For CCc1nnc(NC(=O)C=C(C)C)s1 the results were SMARCA2 act 2.3, ssDAF-12 act 0.1, hgDAF-12 ag 8.4, DAX1 inh-1 1.6, DAX1 inh-2 2.2 and hcDAF-12 act 1.3.
Screening CCc1nnc(NC(=O)c2ccc(S(C)(=O)=O)cc2)s1 returned SMARCA2 act 1.4, ssDAF-12 act -0.7, hgDAF-12 ag 4.2, DAX1 inh-1 0.6, DAX1 inh-2 -1.0 and hcDAF-12 act 0.8.
For CCn1c(O)c(/C=C2\C=Nc3ccccc32)sc1=O the results were SMARCA2 act 6.3, ssDAF-12 act -0.4, hgDAF-12 ag 14.0*, DAX1 inh-1 2.0, DAX1 inh-2 2.2, hcDAF-12 act 4.5, hgDAF12 conf 21.5* and LXRb DAF12 ctr 0.7.
Screening COc1ccc(Cc2c(-c3ccc(F)cc3)nc3ccc(Br)cn23)c(C)c1 returned SMARCA2 act 2.0, ssDAF-12 act 0.4, hgDAF-12 ag 13.6*, DAX1 inh-1 0.2, hcDAF-12 act 2.4, hgDAF12 conf 7.6 and LXRb DAF12 ctr 0.4.
Cc1ccccc1Cn1cc(CN2[C@@H](CC(C)C)COc3cccc(F)c3S2(=O)=O)nn1 was read as SMARCA2 act 0.6, ssDAF-12 act -1.6, hgDAF-12 ag 0.8, DAX1 inh-1 -0.8 and hcDAF-12 act -2.4.
For COc1ccc(-c2ccc(C(=O)Nc3ccc(NC(C)=O)cc3)c3occc23)c(C)c1 the results were SMARCA2 act 0.6, ssDAF-12 act -1.1, hgDAF-12 ag 1.2, DAX1 inh-1 -1.1 and hcDAF-12 act -0.1.
`O=C(Nc1ccc(F)cc1F)Nc1sccc1-c1nc2ccccc2s1` gave SMARCA2 act 0.2, ssDAF-12 act -0.9, hgDAF-12 ag 6.7, DAX1 inh-1 0.3, DAX1 inh-2 -0.3 and hcDAF-12 act 3.5.
CC1Oc2ccccc2OC1C(=O)Nc1nccs1 (stereo unspecified) was read as SMARCA2 act 3.9, ssDAF-12 act 0.8, hgDAF-12 ag 6.6, DAX1 inh-1 1.1, DAX1 inh-2 1.1 and hcDAF-12 act 3.4.
O=C(Nc1nnc(C(F)(F)F)s1)C1COc2ccccc2O1 (stereo unspecified) was read as SMARCA2 act -2.3, ssDAF-12 act -1.1, hgDAF-12 ag 2.3, DAX1 inh-1 0.1, DAX1 inh-2 0.5 and hcDAF-12 act 0.1.
`CN1CCN(/C=N/c2sc3c(c2C#N)CCCCC3)CC1` gave SMARCA2 act 7.2, ssDAF-12 act 0.9, hgDAF-12 ag 18.9*, DAX1 inh-1 1.3, DAX1 inh-2 6.8*, hcDAF-12 act 6.4*, hgDAF12 conf 18.7* and LXRb DAF12 ctr 0.8.
C/C(=N\NC(=O)c1csc(C)c1C)c1ccc(C)s1 was read as SMARCA2 act 5.1, ssDAF-12 act -0.6, hgDAF-12 ag 13.5*, DAX1 inh-1 2.0, DAX1 inh-2 2.7, hcDAF-12 act 0.7, hgDAF12 conf 10.7* and LXRb DAF12 ctr 0.3.
Cc1ccc(Nc2cc(C)c3c(O)cccc3n2)cc1C was read as SMARCA2 act -0.1, ssDAF-12 act -0.3, hgDAF-12 ag 14.7*, DAX1 inh-1 1.4, DAX1 inh-2 1.5, hcDAF-12 act 4.1, hgDAF12 conf 15.0* and LXRb DAF12 ctr 0.6.
O=C(N/N=C/C(Cl)=C/c1ccccc1)c1ccco1 was read as SMARCA2 act 3.9, ssDAF-12 act 0.3, hgDAF-12 ag 22.2*, DAX1 inh-1 4.0*, DAX1 inh-2 1.6, hcDAF-12 act 5.0, hgDAF12 conf 12.0* and LXRb DAF12 ctr 0.6.
`O=C(Nc1ccc(NC(=O)C2CCCCC2)cn1)c1ccco1` gave SMARCA2 act 1.4, ssDAF-12 act 0.1, hgDAF-12 ag 16.2*, DAX1 inh-1 4.3*, DAX1 inh-2 -0.9, hcDAF-12 act 6.4*, hgDAF12 conf 10.8* and LXRb DAF12 ctr 0.6.
CNC(=O)C1(C)C=CC2(CCCCC2)N1C(=O)OC (stereo unspecified) was read as SMARCA2 act 1.4, ssDAF-12 act -1.4, hgDAF-12 ag -1.2, DAX1 inh-1 -0.5, DAX1 inh-2 -0.8 and hcDAF-12 act 0.3.
For Cc1ccc(-c2nc3ccccn3c2C=O)cc1 the results were SMARCA2 act 6.1, ssDAF-12 act 0.6, hgDAF-12 ag 13.6*, DAX1 inh-1 1.8, DAX1 inh-2 2.3, hcDAF-12 act 5.8*, hgDAF12 conf 11.9* and LXRb DAF12 ctr 0.3.
Screening O=C(N/N=C/c1cccc([N+](=O)[O-])c1)c1ccc2c(c1)OCCO2 returned SMARCA2 act 4.6, ssDAF-12 act -0.1, hgDAF-12 ag 15.5*, DAX1 inh-1 2.1, DAX1 inh-2 0.9, hcDAF-12 act 2.6, hgDAF12 conf 12.3* and LXRb DAF12 ctr 0.7.
O=C(N/N=C/c1cccs1)c1ccc2c(c1)OCO2 was read as SMARCA2 act 1.7, ssDAF-12 act 1.9*, hgDAF-12 ag 13.9*, DAX1 inh-1 3.8*, DAX1 inh-2 0.9, hcDAF-12 act 6.3*, hgDAF12 conf 13.0* and LXRb DAF12 ctr 0.9.
Cn1cc(Br)c(C(=O)NNC(=O)c2ccc(Br)cc2)n1 was read as SMARCA2 act 3.8, ssDAF-12 act -0.8, hgDAF-12 ag 13.9*, DAX1 inh-1 1.8, DAX1 inh-2 0.8, hcDAF-12 act -0.2, hgDAF12 conf 3.8 and LXRb DAF12 ctr 0.3.
